In the library only some 13% were active in any assay of this set; here they are far more common.
HCV inh – qHTS Assay for Inhibitors of Hepatitis C Virus (HCV). Huh7.5.1 HCVcc-Cre infection, luciferase reporter, 44 h. Potency, µM (doses to about 41.8 µM), inactives show at the top dose activity change, negative = inhibition, usual class: inhibitors. 3.4% of 340,000 active; note: potency is the fitted concentration of half-maximal effect
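Reporter virus HCVcc-Cre (~0.5 moi) infects cells exposed to compound; seeding density 1,000 cells/well with 4 h settling beforehand. Luminescence, 15 sec read, taken 44 h post-infection following a 15 min RT substrate incubation.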
HCMV antiviral – qHTS Assay for inhibitors of the human cytomegalovirus (HCMV); HFF cells, HCMV-luciferase reporter, 72 h; active compounds read low; activity change, negative = inhibition, % at 57.5 µM; 4.5% of 410,000 active; AID 1259415, 2018; in the data active = activity change below about -60%; inconclusive = no clear call, values can overlap the other calls; inactive = above about -39%
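Luciferase read-out from HCMV-luciferase-infected HFFs (MOI 1 PFU/cell) 72 h post infection at 37C; compounds added after 16 h cell attachment; activity normalized between buffer-only basal and Salinomycin (10uM) inhibitor controls.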
Pf growth 96h – Primary qHTS for delayed death inhibitors of the malarial parasite plastid, 96 hour incubation; 6.9% of 320,000 active; P. falciparum luciferase reporter growth, 96 h; AID 504834, 2011; Potency, µM (doses to about 28.7 µM), without a hit: at the top dose activity change, negative = inhibition, most hits filed as inhibitors; note: potency is the fitted concentration of half-maximal effect
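Parasite growth measured via integrated firefly luciferase reporter in P. falciparum. Infected erythrocytes at 2% hematocrit, 0.05% parasitemia final were treated 96 hours at 37 C under 5% CO2, and luminescence was read.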
Pf growth 48h – Primary qHTS for delayed death inhibitors of the malarial parasite plastid, 48 hour incubation; P. falciparum luciferase growth in erythrocytes, 48 h; Potency, µM (series often up to 28.7 µM), inactives show top-dose activity change, negative = inhibition, hits mostly inhibitors; 5.9% of 310,000 active; AID 504832, 2011; note: potency is the fitted concentration of half-maximal effect
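Compounds are pin-transferred into medium, infected erythrocytes (2% hematocrit, 0.1% parasitemia final) are added, and plates sit one parasite generation at 37 C in 5% CO2. Detection reagent is then added and luminescence measured.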
* = called active by the depositor; ? = inconclusive; · = no result shown; [ ] = dose if it differs, or a comment. Unless noted, calls come from the whole dose curve; as a rule, active = well fitted inhibition curve with a large enough effect; inconclusive = small, poorly fitted or top-dose-only effect, or another doubt; inactive = no such curve, though single readings can be large or run the other way. % is set by controls: 0 for no effect and ±100 for the full control effect.

SMILES	HCV inh	HCMV antiviral	Pf growth 96h	Pf growth 48h
COc1ccccc1CNc1nc(NCc2ccccc2OC)c2sccc2n1	·	-90.6*	·	·
Cc1cc(C(F)F)n2nc(C(=O)Nc3cc(Cl)ccc3C)nc2n1	·	-0.9	·	·
CCCCCC(=O)Nc1cc(S(=O)(=O)N2CCCCC2)ccc1N1CCOCC1	?	-7.5	?	13.1µM*
CC(C)(C)c1ccc(S(=O)(=O)CC(O)CSc2nc3c(cc2C#N)CCCC3)cc1 (stereo unspecified)	9.8%	81.0	63.7%	42.3%
COC(=O)c1ccc(C2c3c(oc4cc(C)c(C)cc4c3=O)C(=O)N2CCCN(C)C)cc1 (stereo unspecified)	·	·	32.1%	5.22µM*
O=C(NCc1ccc(F)cc1)C(=O)NCC(c1cccs1)S(=O)(=O)c1cccs1 (stereo unspecified)	·	-3.4	·	·
COc1ccc(C)cc1S(=O)(=O)N1CCCCCC1	16.7%	-38.6	-10.7%	2.08µM*
O=C(CC[C@H]1O[C@@H](n2ccc(=O)[nH]c2=O)[C@H](O)[C@@H]1O)NCCN1CCOCC1	·	27.5	·	·
COc1cc(OC)cc(C(=O)NCCOC23CC4CC(CC(C4)C2)C3)c1	?	-33.0	0.6%	-53.6%
C=C(C)COc1ccc(-c2[nH]ncc2Oc2ccc(OC)cc2)c(O)c1	?	-33.0	?	?
NS(=O)(=O)c1ccc(NC(=O)CN2CCN(S(=O)(=O)/C=C/c3ccccc3)CC2)cc1	-12.6%	-100.1*	6.8%	-21.1%
CCc1cc(-c2nnn(CCC3COCCO3)c2CC)ccc1-c1cn(CCc2c[nH]c3ccccc23)nn1 (stereo unspecified)	·	-80.0*	·	·
O=C(CN1CCOCC1)N1CCCc2ccccc21	18.5%	-18.6	?	12.3%
Cc1ccc(C)c(NC(=O)CN2C(=O)CCc3ccccc32)c1	·	22.3	·	·
COCc1ccc(CN2CCC(CO)(CC3CCCCO3)CC2)o1 (stereo unspecified)	12.2%	?	?	7.6%
COc1ccc(CC(=O)Nc2cc(C)on2)cc1	7.2%	25.6	36.8%	12.3%
COc1ccc2c(c1)c(C(=O)O)c(C)n2-c1ccccc1	?	12.7	-8.5%	-3.2%
COc1ccc(NC(=O)c2cc(S(=O)(=O)N3CCc4ccccc43)cn2C)c(OC)c1	?	·	0.1%	?
CC(C)N1CCc2c(sc(NC(=O)c3ccc(S(=O)(=O)N4CCOCC4)cc3)c2C(N)=O)C1	-2.5%	-7.7	4.15µM*	?
COc1ccccc1Nc1cc(C(=O)NCCCN2CCOCC2)c2ccccc2n1	0.7%	-0.4	0.928µM*	·
COC(=O)c1c(NC(=O)c2ccc(S(=O)(=O)N3CCOCC3)cc2)sc2c1CCN(C)C2	?	19.3	?	13.1µM*
O=C(NNC(=S)NC(=O)c1ccccc1[N+](=O)[O-])c1ccccc1	22.1%	46.8	10.3%	?
Cc1cc(C(=O)Nc2ccc(N3CCCC3)c(Cl)c2)ccc1[N+](=O)[O-]	?	-31.1	9.28µM*	7.9%
O=C(Nc1cc(S(=O)(=O)N2CCOCC2)ccc1N1CCOCC1)c1ccc(Cl)nc1	-6.5%	-21.2	-26.3%	-16.7%
O=C(NC1CCCCC1)C(c1ccc2ncccc2c1)N(Cc1ccc(F)cc1)C(=O)c1ccc2c(c1)OCCO2 (stereo unspecified)	?	-40.0	10.4µM*	?
SMILES	HCV inh	HCMV antiviral	Pf growth 96h	Pf growth 48h
Cc1cc(F)ccc1NC(=O)c1cc(S(=O)(=O)N2CCc3ccccc32)cn1C	?	-14.8	10.4µM*	?
Cc1sc2ncnc(N3CCC(C(=O)N(CC(C)C)c4nc5ccccc5s4)CC3)c2c1C	?	-13.7	3.7µM*	?
O=C(NC1CCCCC1)C(c1ccc2ncccc2c1)N(Cc1ccco1)C(=O)c1ccc2c(c1)OCCO2 (stereo unspecified)	-9.3%	-35.8	2.62µM*	5.22µM*
COc1ccc(NC(=O)CCN2CCN(CCO)CC2)c(OC)c1	·	13.6	·	·
COc1ccc(OC)c(NC2=NC3(CCCC3)N=C(N)N2)c1	-23.1%	6.8	·	-21.5%
CCc1nnc(NC(=O)c2ccc(S(=O)(=O)N(CC(C)C)CC(C)C)cc2)o1	9.6%	-9.3	15.6%	?
COc1cc(-c2nc3n(c(=O)c2C#N)CCS3)cc(OC)c1OC	-6.4%	18.5	0.657µM*	?
Cc1ccc(CNC(=O)c2ccc(N3CCC4(CC3)CC(c3ccccc3)=NO4)c(NC(=O)c3ccco3)c2)cc1	?	16.5	1.04µM*	?
CCN(CC)CCNC(=O)C1CCC(=O)N(c2ccc(OC)cc2)C1c1ccc(F)cc1 (stereo unspecified)	23.0%	11.7	57.5%	7.1%
CC(C)(C)c1ccc(OCC(=O)NCC2(N3CCOCC3)CCCCC2)cc1	·	-72.7*	·	·
Cc1ccc(Nc2nnc(-c3ccc(C)c(S(N)(=O)=O)c3)c3ccccc23)cc1	·	-17.5	·	·
Cc1cc(N2CCOCC2)c2c(N)c(Br)cc(C)c2n1	?	-81.9*	·	10.9%
O=C(c1ccccc1)c1nc2ccccc2n(CCCn2c(=O)c(C(=O)c3ccccc3)nc3ccccc32)c1=O	-0.3%	-39.9	?	3.7µM*
Cc1noc(C)c1S(=O)(=O)NC(=O)C1(C)CCN1C(=O)Cc1ccc(-c2ccccc2)cc1 (stereo unspecified)	·	1.1	·	·
COc1ccc2oc(=O)cc(CN(C)Cc3ccccc3)c2c1	7.94µM*	?	?	?
Cc1nc2c(-c3ccc(F)cc3)cnn2c(N)c1-c1ccc(F)cc1	?	-76.3*	?	-76.9%
CCCCCCNc1nc(-c2ccc(OC)cc2)c(CCC(=O)O)s1	12.8%	-61.6*	6.8%	2.8%
Cc1ccc(Cn2c(CNC(=O)Cc3cccc([N+](=O)[O-])c3)nc3cccnc32)cc1	·	3.1	·	·
CCOc1cccc(CN2CCCC(C(=O)c3cc(Cl)ccc3OC)C2)c1O (stereo unspecified)	?	-17.1	-27.7%	1.65µM*
S=C1NC(C23CC4CC(CC(C4)C2)C3)=CC(c2ccc3c(c2)OCO3)N1 (stereo unspecified)	?	?	?	4.15µM*
CCCCNC(=S)N=Nc1c(O)n(Cc2ccccc2)c2ccccc12	?	53.8	10.4µM*	13.1µM*
CCSC1=N/C(=C\c2ccc3c(c2)OCO3)C(=O)S1	12.3%	3.6	56.0%	-9.6%
N#Cc1nc(Nc2cccc(Cl)c2)c2ncn(C3CCCC3)c2n1	·	-87.0*	?	-5.8%
COC(=O)c1c(NC(=O)CN2CCC3(O)CCCCC3C2c2ccc(F)cc2)sc(C)c1C (stereo unspecified)	?	97.0	?	8.28µM*
COc1ccc(CN(C)C(C)C(=O)Nc2ccc(S(=O)(=O)N3CCCCC3)cc2)cc1F (stereo unspecified)	?	-2.3	?	10.4µM*
SMILES	HCV inh	HCMV antiviral	Pf growth 96h	Pf growth 48h
CCCCOc1ccc(C2=NC(c3ccncc3)=Nc3ccc(OCC)cc3N2)cc1	·	-14.2	·	·
CN(C)S(=O)(=O)c1ccc(S(=O)(=O)N(CC(=O)Nc2ccccc2)CC2CCCO2)cc1 (stereo unspecified)	6.3%	-14.9	11.7µM*	-11.3%
C=CCN1C(C(=O)OCC)CSCCS1(=O)=O (stereo unspecified)	·	-1.0	·	·
CCOC(=O)c1cnc2ccc(C)cc2c1N(C)Cc1ccccc1	-15.5%	-60.1*	?	?
Cc1ccc(NC(=O)c2cc([N+](=O)[O-])ccc2NCc2cccnc2)cc1	?	38.0	?	13.1µM*
Cc1cc(C)cc(NC(=O)Cc2noc3ccccc23)c1	·	42.9	·	·

High-throughput results as filed in PubChem BioAssay.
